The text below walks through data of PubChem BioAssay AID2315 (National Center for Advancing Translational Sciences (NCATS), 2010).

Molecules are shown by their SMILES. The campaign covered roughly 290,000 compounds. About 27,000 (9.3%) were called active. Cut-off read from the data, not from the text of the source: active = inhibition mostly above about 28% (no sharp cut-off); inactive = mostly below about 43%. For the sample, actives were picked, then their nearest neighbours and some compounds at random.

The nature of the assay: A qHTS for Small Molecule Inhibitors of Shiga Toxin. Note: 0% is about no effect. Particulars: Vero cells, Shiga toxin protein synthesis inhibition reporter; at 38.7 µM, active compounds read high. Background: qHTS replaces the single test concentration by a dilution series.
The inhibition is the drop in the measured response relative to a control, in per cent. Consider `Cc1nnc(SCc2nc3ccccc3nc2C)s1`, for which the inhibition was -8.09% (inactive).

With `CC(C)c1ccc(Nc2nnc(SCC(=O)c3nnc(-c4ccccc4)o3)s2)cc1`, the inhibition was 58.9% (active).

Take `O=C(NCc1ccccn1)c1cc(-c2ccccc2Cl)on1`: the inhibition is 162% (active).

Take `CS(=O)(=O)c1ccc(Cl)c(NC(=O)Nc2ccccc2)c1`: the inhibition was 38.5% (inactive).

Consider `CCC(=O)NCCc1nc2ccccc2n1CC`, for which the inhibition was -5.67% (inactive).

`COc1nc(-c2ccc(Cl)cc2)ccc1-c1noc(-c2cccs2)n1`: the inhibition is -10.5% (inactive).

Regarding `Cc1ccc(C(=O)COC(=O)CCN2C(=O)C3C4CCC(C4)C3C2=O)cc1C` (stereo not drawn), the inhibition was 34.8% (inactive).

With `CCc1nc(Nc2ccc(NC(C)=O)cc2)c2oc3ccccc3c2n1`, the inhibition was -2.91% (inactive).

With `Cc1cccc(C(=O)c2cccc(C)c2)c1`, the inhibition is 43.6% (inactive).

In the case of `COc1ccc(NC(=O)NCc2ccc3c(c2)OCO3)c(OC)c1`, the inhibition was -9.62% (inactive).

With `COCCCNC(=O)[C@H]1N2C(=O)c3ccccc3C2SC1(C)C` (stereo partly drawn), the inhibition was -3.4% (inactive).

In the case of `Cc1nc2ccc(C(=O)O)cc2[nH]1`, the inhibition is -11.9% (inactive).

On to `CCOC(=O)c1ccc(NC(=O)Cc2cccs2)cc1`, for which the inhibition is 49.2% (active).

Take `CC(=O)N1CC(=O)N(CC(=O)Nc2ccc(Br)cc2)C1=S`: the inhibition is -1.67% (inactive).

For the compound `CCn1c(CNC(=O)c2cc(OC)c(OC)c(OC)c2)cc2cc(C)ccc21`, the inhibition was 2.16% (inactive).

With `CN(C)S(=O)(=O)c1cccc(NC(=S)NCc2ccc3c(c2)OCO3)c1`, the inhibition is -10.4% (inactive).

As to `CN1CCN(CC(=O)Nc2cccc([N+](=O)[O-])c2)CC1`, the inhibition was -12.8% (inactive).

With `CN(Cc1ccccc1)C(=O)C(=O)c1cn(CC(=O)N2CCCC2)c2ccccc12`, the inhibition was 5.26% (inactive).

Take `Cc1ccc(S(=O)(=O)NNC(=O)/C=C/c2cccc(F)c2)cc1`: the inhibition is -5.71% (inactive).

On to `COc1cc(NS(=O)(=O)c2ccc(NC(=S)NC(=O)c3ccc(Br)cc3)cc2)ncn1`, for which the inhibition was -2.95% (inactive).

Take `COc1ccc(-c2noc(-c3cccc(OC)c3OC)n2)cc1OC`: the inhibition was 64.7% (active).

On to `CCCn1nnnc1NCc1ccc(CC)cc1`, for which the inhibition is -8.65% (inactive).

Consider `Cc1ccc(Nc2nc(C)cc(C)c2C(N)=O)cc1`, for which the inhibition is -8.95% (inactive).

As to `CC(=O)N1CCCc2cc(S(=O)(=O)N3CCCC(C(=O)N4CCN(c5cccc(Cl)c5)CC4)C3)ccc21` (stereo not drawn), the inhibition was -12.3% (inactive).

As for `COc1ccc(/C=C(\NC(=O)c2ccccc2)C(=O)NCCN2CCOCC2)cc1OC`, the inhibition was 1.37% (inactive).

As to `O=C1c2ccccc2C(=O)c2c1cccc2N1CCN(CCO)CC1`, the inhibition was 75.3% (active).

With `CC(=O)Nc1ccc(-c2csc(NC(=O)Nc3ccccc3)n2)cc1`, the inhibition is 42% (inactive).

`O=C(N/N=C/c1cccc(O)c1)c1cc2c(ccc3ccccc32)o1`: the inhibition was 6% (inactive).

Turning to `O=C1CCCC(O)=C1N=Nc1ccc(S(=O)(=O)N2CCOCC2)cc1`, the inhibition is 22.3% (inactive).

With `Cc1ccc(OC(=O)c2cc3ccccc3o2)cc1`, the inhibition was 27.5% (inactive).

For `Cc1cc(Cl)c(S(=O)(=O)Nc2ccc3c(c2)OCCO3)cc1OCC(N)=O`, the inhibition was 99.8% (active).

As for `CCN1CCN(C(=O)Cn2nc(C)n3c(cc4c(OC)cccc43)c2=O)CC1`, the inhibition was -14.6% (inactive).

Consider `CCCc1ccc(OCCNC(=O)c2ccccc2Br)cc1`, for which the inhibition was 34.3% (inactive).

On to `N#Cc1ccc(CSc2nnc3ccccn23)cc1`, for which the inhibition was -7.41% (inactive).

As to `O=C(Nc1ccccc1N1CCCCC1)c1ccc2nccnc2c1`, the inhibition is -14.9% (inactive).

For the compound `CN(C)CCCN(C(=O)COc1ccccc1)c1nc2c(Cl)cccc2s1`, the inhibition was -6.79% (inactive).

As for `CS(=O)(=O)c1ccc2nc(NC(=O)c3ccc(N4CCCC4=O)cc3)sc2c1`, the inhibition was 8.48% (inactive).

Take `CN(c1ccc(OCC(=O)O)cc1)S(=O)(=O)c1ccc2ccccc2c1`: the inhibition was -4.36% (inactive).

Take `COc1ccc(/C=C/C(=O)c2ccc(OC)cc2O)cc1`: the inhibition was 42.2% (active).

Turning to `Cc1ccsc1C(=O)N[C@@H](C)c1nnc2ccccn12`, the inhibition is -1.3% (inactive).

For the compound `CCOc1cc(/C=N/NC(=O)c2cc(-c3ccccc3)nc3ccccc23)ccc1O`, the inhibition is 46.8% (active).

Take `O=C(C1CCN(Cc2ccc(Cl)cc2)CC1)N1CCN(Cc2ccc3c(c2)OCO3)CC1`: the inhibition was -7.69% (inactive).

Turning to `Cc1cc(C(=O)NC2CCN(Cc3ccccc3)CC2)n[nH]1`, the inhibition is -10.2% (inactive).

As for `Cc1csc(NC(=O)CSc2nc(=O)cc(N)n2-c2ccc(F)cc2)n1`, the inhibition is -2.89% (inactive).

Regarding `Cc1ccc(-n2c(C)nnc2SCC(=O)NC2CC2)cc1`, the inhibition was -29.3% (inactive).

For the compound `CC(=O)Nc1ccc(S(=O)(=O)N(C)CC(=O)NCCC2=CCCCC2)cc1`, the inhibition was -23.7% (inactive).

For the compound `O=C(CCS(=O)(=O)c1ccc2c(c1)NC(=O)CS2)NCc1ccccc1Cl`, the inhibition was 5.67% (inactive).

As to `O=C(N/N=C\c1ccc(Br)cc1)c1ccc(Cn2cccn2)o1`, the inhibition is 26.8% (inactive).

For the compound `O=C(Cc1ccccn1)c1ccc(O)cc1O`, the inhibition was -4.76% (inactive).

For the compound `COc1ccc(N(C)S(=O)(=O)c2ccc3c(c2)CC(C)N3C(=O)C2CC2)c(OC)c1` (stereo not drawn), the inhibition was 14.9% (inactive).

As for `COc1ccc2nc(Nc3nc(-c4ccncc4)cs3)sc2c1`, the inhibition is 53% (inactive).

On to `C=CCSc1nsc(NC(=O)Nc2cccc(C(C)=O)c2)n1`, for which the inhibition is 22.6% (inactive).

Turning to `CCN(c1ccccc1)S(=O)(=O)c1ccc(C(=O)Nc2nccs2)cc1`, the inhibition was -6.9% (inactive).

In the case of `O=C(c1cccc(Br)c1)N1CCN(C2=NS(=O)(=O)c3ccccc32)CC1`, the inhibition was -5.51% (inactive).

`CCn1nccc1C(=O)Nc1ccc(Cl)c(Cl)c1`: the inhibition is 81% (active).

As for `Cc1ccc(CNC(=O)C2(C(F)(F)F)C/C(=C\CCO)CCCO2)o1` (stereo not drawn), the inhibition is -7.08% (inactive).

In the case of `CCOc1ccccc1-c1nc(CN2CCC(C(=O)N3CCOCC3)CC2)c(C)o1`, the inhibition is -7.77% (inactive).

As for `Cn1c(=NC(=O)CSCC(=O)N2CCCCC2)sc2ccccc21`, the inhibition is 20.2% (inactive).

In the case of `COC(=O)C1(C)CC1(c1ccccc1)c1ccccc1` (stereo not drawn), the inhibition is -7.31% (inactive).

Turning to `O=C1CCc2cc(S(=O)(=O)N3CCC(C(=O)NCc4ccccc4Cl)CC3)ccc2N1`, the inhibition is -4.83% (inactive).

Take `O=C(Nc1ccc2oc(-c3ccccc3F)nc2c1)c1ccco1`: the inhibition is 85.3% (active).

On to `Cc1ccc(-c2cn(S(=O)(=O)c3cccc([N+](=O)[O-])c3)nc2N)cc1`, for which the inhibition was 13.5% (inactive).

As for `COc1cccc(C(=O)Nc2nnc(S(=O)(=O)N(C)c3ccccc3)s2)c1`, the inhibition was 3.08% (inactive).

On to `O=C(CN1C(=O)COc2ccc(Cl)cc21)Nc1ccc(N2CCOCC2)cc1`, for which the inhibition was -16.6% (inactive).

Take `O=C(CSc1nc(C2CC2)nc2ccccc12)Nc1cccc(O)c1`: the inhibition was -5.2% (inactive).

Regarding `Cc1ccc(C(=O)CCC(=O)N(C)CC(=O)Nc2c(Cl)cccc2Cl)cc1`, the inhibition was 12.9% (inactive).

`O=[N+]([O-])c1cc(C(F)(F)F)ccc1NCCc1ccncc1`: the inhibition was 2.61% (inactive).

Take `O=C(NCCCN1CCOCC1)c1ccc2c(c1)N(Cc1cccc(F)c1)C(=O)c1ccccc1S2`: the inhibition was -12.3% (inactive).

`COc1ccc(-c2csc(NC(=O)c3ccc(N4C(=O)CCC4=O)cc3)n2)cc1OC`: the inhibition is -16.4% (inactive).

Take `O=C(Nc1ccc(F)cc1)C(=O)c1cn(CC(=O)N2CCOCC2)c2ccccc12`: the inhibition was 15.3% (inactive).

Take `CCOC(=O)C(C)n1cnc2scc(-c3ccc(C)c(C)c3)c2c1=O` (stereo not drawn): the inhibition is 2.19% (inactive).

Take `COC(=O)Nc1nc2ccc(Sc3ccccc3)cc2[nH]1`: the inhibition is 76.6% (active).

In the case of `CC(C)=C(NC(=O)c1ccccc1)C(=O)N/N=C(\C)c1ccccc1O`, the inhibition was -2.93% (inactive).

As to `CCOC(=O)N1CCN(S(=O)(=O)c2ccc(OC)cc2)CC1`, the inhibition was -26% (inactive).

For `COc1ccc(/C=C/C(=O)OCC(=O)Nc2cccc(Oc3ccccc3)c2)c(OC)c1`, the inhibition was -4.44% (inactive).

For `CC(=O)Nc1c2c(nn1-c1cccc(C)c1)CSC2`, the inhibition is -5.43% (inactive).

Consider `O=C(NNC(=O)c1cccnc1)Nc1ccccc1`, for which the inhibition was 2.5% (inactive).

For the compound `O=C(CCN1c2ccccc2Sc2ccccc21)Nc1ccccc1`, the inhibition was -1.29% (inactive).

Regarding `CCOC(=O)C1(Cc2ccccc2C(F)(F)F)CCN(C(=O)c2cc(C)n(C)n2)CC1`, the inhibition is 109% (active).

Take `CCOCCc1nn2c(=O)cc(CSCC(=O)Nc3cccc(C)c3C)nc2s1`: the inhibition is -13.9% (inactive).

For the compound `CCOc1cc(NC(=O)Nc2ccccc2)c(OCC)cc1NC(=O)CC`, the inhibition was -9.09% (inactive).

With `O=C(Cc1nc2ccccc2[nH]c1=O)c1ccc(Cl)cc1`, the inhibition is 66.3% (active).

For the compound `CCN(CC)S(=O)(=O)c1cc(C(=O)Nc2ccccn2)ccc1C`, the inhibition was 119% (active).

Turning to `Cc1c(C(=O)NCCN(C)C)oc2ccc(S(=O)(=O)N3CCCC3)cc12`, the inhibition is -2.78% (inactive).

As to `CCCCSc1nc2ccccc2[nH]1`, the inhibition was 79.8% (active).

For `O=C(Nc1cccc(Cl)c1)OCc1ccccn1`, the inhibition was 98% (active).

Turning to `C=CCOc1ccc(/C=C/C(=O)OCC(=O)NC2CCCCCC2)cc1`, the inhibition is 1.6% (inactive).

With `C=CCNC(=O)c1ccc2c3n(nc2c1)-c1ccc(C)cc1CO3`, the inhibition was 83.8% (active).

Consider `Cc1cc(C)c(SCCc2ccncc2)c(C)c1`, for which the inhibition was -4.14% (inactive).

Regarding `Cc1cc2ccccn2c1C(=O)c1cccc(F)c1`, the inhibition was 21% (inactive).

Consider `CCOc1ccc(C(=O)Nc2cccc(-c3ccc4nncn4n3)c2)cc1`, for which the inhibition was 35.1% (inactive).

Consider `C=CCNC(=S)N/N=C/c1ccc(C)s1`, for which the inhibition is 39.3% (active).

Turning to `CC(C)(C)c1ccc(NC(=O)NCc2ccco2)cc1`, the inhibition was 74.2% (active).

For `O=C(Nc1cccnc1)c1ccc2c(c1)OCO2`, the inhibition was 33% (active).

`Cc1sc2nc(SCC(N)=O)n(C)c(=O)c2c1C`: the inhibition is 8.03% (inactive).

With `CCOc1ccc(/C=C2\SC(=S)N(NC(=O)c3ccncc3)C2=O)cc1OC`, the inhibition is -10.1% (inactive).

As for `O=c1oc2ccccc2c(NC2CCCCC2)c1NS(=O)(=O)c1ccc(Cl)cc1`, the inhibition was -3.24% (inactive).

Consider `COc1ccccc1N1CCN(C(=O)c2cn(-c3ccccc3)nc2-c2cccnc2)CC1`, for which the inhibition is 39.2% (active).
